Mito fusion yeast: blocks mitochondrial division or promotes mitochondrial fusion | Potency, µM (titrated, usually from 46.1 µM), hits mostly activators | actives 0.23% (n = 320,000) | AID 485298 | S. cerevisiae fusion-defective mutant growth rescue, CellTiterGlo 48 h; also: nearly all actives have a fitted effect of over 45% in size
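Compounds are tested for their ability to restore growth of mitochondrial fusion-defective yeast strains at non-permissive 37C in YPEG medium over 48 hours. Viability is quantified by luciferase luminescence.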
aSyn yeast inh: rescues yeast growth from alpha-synuclein toxicity; Potency, µM (highest dose often 46.1 µM), actives largely listed as activators; Yeast expressing alpha-synuclein, growth rescue, BacTiter-Glo, 24 h; AID 652106; actives 0.14% (n = 370,000); also: nearly all actives have a fitted effect of over 65% in size
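Screening used galactose-induced yeast with toxic alpha-synuclein levels, exposed to compound for 24 hr at 30 deg C. Cell growth, read with BacTiter-Glo luminescence, gave the measured signal.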
pAkt inh: inhibitors of Akt phosphorylation. AID 651550. actives 0.32% (n = 360,000). Neuro2A IGF-stimulated pAkt S473 HTRF, 20 min; hits give low values. activity change, % for hits at 50 µM; in the data active = activity change below about -80%; inconclusive = mostly about -51% to -80%
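Single-point screen (50 µM final compound) in Neuro2A cells stimulated 20 min with 6 nM IGF at 37 deg C. After lysis, Ser473-phosphorylated Akt read by HTRF (ex 330 nm, em 615/665 nm) as the 665/615 ratio.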
Anesthetic bind: binds horse apoferritin like a general anesthetic; P02791; apoferritin/1-aminoanthracene competitive binding, fluorescence; Potency, µM (highest dose often 77.5 µM), usual class: inhibitors; actives 0.074% (n = 350,000); AID 485281; also: nearly all actives have a fitted effect of over 20% in size
Target sequence (P02791 2-175 limits assumed): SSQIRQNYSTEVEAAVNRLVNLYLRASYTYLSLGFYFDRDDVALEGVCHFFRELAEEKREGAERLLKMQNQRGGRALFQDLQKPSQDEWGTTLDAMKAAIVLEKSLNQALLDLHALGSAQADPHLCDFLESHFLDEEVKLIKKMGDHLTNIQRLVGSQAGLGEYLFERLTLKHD
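Horse-spleen apoferritin (10 uM) was mixed with 50% saturated 1-aminoanthracene in PBS, exposed to compounds for 10 min at room temperature, and read for fluorescence (ex 380 nm, em 535 nm). Competitive displacement was fitted with a four-parameter Hill equation.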
CCT modulator: cytosolic chaperonin activity modulation. purified chaperonin ATPase assay, HTRF ADP detection, 30 min. activity change, % (concentration not given with the values), hits read low. actives 0.3% (n = 360,000). AID 651819; in the data active = activity change below about -30%
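First, chaperonin was dispensed at 40 nM or 20 nM final depending on batch activity. Next, compounds were pinned at 76 uM and ATP added at 10 uM. After 30 min at 37 °C, ADP detection reagents ran 30 min at ambient temperature.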
TDP-43 yeast inh: rescues yeast growth from TDP-43 toxicity | TDP-43 expressing yeast growth rescue, BacTiter-Glo, 24 h | Potency, µM (doses to about 46.1 µM), usual class: activators | actives 1.8% (n = 410,000); also: nearly all actives have a fitted effect of over 50% in size
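Growth rescue of TDP-43-toxic yeast measured as ATP luminescence (BacTiter-Glo). Cells grown to mid-log in raffinose, induced in galactose at OD600=0.02, exposed to compound 24 hr at 30 deg C.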
Numbers stand for hits; 0 = inactive; ? = inconclusive; - = not tested or not shown; ! = not confirmed by another sample; [ ] = remark or other dose. Sampled rows, rich in hits. Any-hit rate of the full collection: about 2.5%. Unless noted, calls follow the shape of the dose curve; as a rule, active = well fitted curve in the direction sought with a large enough effect; inconclusive = small, poorly fitted or top-dose-only effect, or another doubt; inactive = no such curve, though single readings can be large; an effect the other way counts as inactive or inconclusive.

SMILES	Mito fusion yeast	aSyn yeast inh	pAkt inh	Anesthetic bind	CCT modulator	TDP-43 yeast inh
O=S(=O)(c1c(Cl)sc(Cl)c1Br)N1CCCC1	0	0	0	0	0	11.2µM
COC(=O)c1ccc2nc(-c3ccc(Cl)cc3)c(Cc3cccc(Cl)c3)n2c1	-	0	0	-	0	0
O=C(Nc1ccccc1)Nc1cccc2cccnc12	0	0	0	0	0	7.1µM
Cc1c(Br)ccc(NC(=O)Cn2nc(-c3cccs3)ccc2=O)c1C	0	0	0	?	0	0
CSc1nc(-c2ccccc2)nn1S(=O)(=O)c1ccc(Cl)cc1	0	0	?	0	0	0
COc1ccc(NC(=O)c2nnn(CC(=O)Nc3ccc4c(c3)OCO4)c2N)cc1OC	0	0	0	0	0	0
Cc1ccc(-c2cc(C(=O)N/N=C/c3ccc([N+](=O)[O-])o3)c3ccccc3n2)o1	0	0	0	0	0	0
COc1ccc(CN(C)C(=O)CCl)cc1	0	0	0	0	0	0
CCOc1ccc(S(=O)(=O)NCc2cccn2Cc2cccc(C)c2)cc1	-	-	-	0	-	?
Cc1ccc(CC2(C)C(=O)Nc3c(Cl)ccc(Cl)c32)cc1 (stereo not drawn)	-	18µM	0	-	0	0
CCc1ccc(CCC(=O)Nc2sc(C)c(C)c2C(=O)OC)o1	0	0	-91.1%	0	0	0
COc1cc(C(=O)N2CCN(c3cccc(C)c3C)CC2)cc(OC)c1OC	0	0	0	0	0	22µM
CCC(C)NC(=O)CCc1c(C)nc2cc(-c3ccc(OC)cc3OC)nn2c1C (stereo not drawn)	-	-	-	0	-	0
O=C(Nc1nc2ccccc2n1CCN1CCCCC1)c1ccco1	0	0	0	0	0	0
O=[N+]([O-])c1ccc2oc(C(O)c3cccc(Cl)c3)cc2c1 (stereo not drawn)	25µM	?	0	0	0	?
COc1ccc(-n2c(-c3cnccn3)n[nH]c2=S)cc1	0	3.55µM	0	0	0	0
c1ccc(C(NCc2cccnc2)(c2ccccc2)c2ccccc2)cc1	0	0	-	0	-	-
CC(C)N(Cc1ccccc1)C(=S)NC(=O)C1(C)CC1(Cl)Cl (stereo not drawn)	0	0	0	0	0	35µM
Cc1ccc(C)c(N(C)C(=O)C2CCN(S(=O)(=O)c3cccc4nsnc34)CC2)c1	-	-	-	?	-	0
CC1(C(=O)Nc2cccc3ccccc23)CCN1C(=O)Cc1ccc(Cl)cc1Cl (stereo not drawn)	-	?	0	-	0	35.5µM
CC(=O)Nc1ccc(/C=C/c2ccncc2)cc1	-	0	-	-	-	-
O=C(Nc1ccc(F)c(F)c1)c1cnn2c1NC(=C1CC1)C=C2C(F)F	-	0	-	-	-	-
CS(=O)(=O)c1ncc(Cl)c(C(=O)Nc2ccc(OC(F)F)cc2)n1	0	0	0	0	0	-
O=C(c1ccco1)N1CCN(c2nc3c(Cl)cccc3s2)CC1	-	-	-	0	-	?
CCOc1cc(C2NN=C(c3ccccc3)S2)ccc1OCc1ccc(F)cc1 (stereo not drawn)	0	0	0	0	0	14µM
SMILES	Mito fusion yeast	aSyn yeast inh	pAkt inh	Anesthetic bind	CCT modulator	TDP-43 yeast inh
O=c1c2ncn([C@@H]3O[C@@H]4COP(=O)(O)O[C@H]4[C@H]3O)c2nc2[nH]c(-c3ccccc3)cn12	-	-	-	0	-	-
S=C(NCC1CCCO1)c1ccc(Br)cc1 (stereo not drawn)	0	0	0	0	0	11.2µM
CC1CCN(S(=O)(=O)c2ccc(Oc3ccc([N+](=O)[O-])cc3)cc2)CC1	0	0	-81.4%	0	0	0
Cn1c(CCN2CCCCC2)nc2cc(NC(=O)COc3ccccc3)ccc21	0	0	0	0	0	0
O=C(Nc1nc(-c2ccccn2)cs1)c1cc2ccccc2o1	0	?	0	0	0	?
COC(=O)c1ccc(C2Nc3c(C)cccc3-c3cc(C)nn32)cc1 (stereo not drawn)	-	-	-	0	-	13µM
COc1cccc(COC(=O)c2nn(-c3ccccc3)nc2N)c1	0	0	0	0	0	35.5µM!
Cn1c(=NC(=O)C2CCN(S(=O)(=O)c3cccs3)CC2)sc2ccccc21	0	0	-91%!	0	0	0
CCCCC1(C)NC(=O)c2c(C)sc(C(=O)OCC)c2N1 (stereo not drawn)	0	0	0	0	0	20µM
Cc1nc2cc(-c3cccc(F)c3)nn2c(C)c1CCC(=O)Nc1ccccc1C(N)=O	-	-	-	0	-	0
O=[N+]([O-])c1cccc(-c2nc(NCc3ccccc3)c3ccccc3n2)c1	3.2µM	0	0	0	0	0
Cc1ccc2c(CNCc3ccc(C)o3)c(C(=O)O)n(Cc3ccccc3C)c2c1	-	-	-	?	-	0
CCc1ccc(OCC(=O)NCCc2ccc3c(c2)OCCO3)cc1	0	0	0	-	0	31.6µM
Cc1ccc(OCc2ccccc2Br)c([N+](=O)[O-])n1	0	0	0	0	0	10µM
Cc1nc([N+](=O)[O-])c(Br)n1CC(=O)c1ccc(Cl)cc1	0	0	0	0	0	13µM
CCNc1nc(NCC)nc(-n2cc(C(=O)c3cc(Cl)ccc3O)cn2)n1	-	0	-	-	-	-
Cc1cc(S(=O)(=O)N2CCN(Cc3noc(CCC(=O)N4CCCCC4)n3)CC2)ccc1F	-	-	-	0	-	0
Cn1c(-c2ccccc2)cc2c3no[n+]([O-])c3ccc21	0	0	0	0	0	3.55µM
COc1ccc(-c2sc3ccc(N4CCOCC4)cc3c2C#CCO)cc1	-	0	0	-	0	14µM
CC1CCN(c2ccccc2NC(=O)c2ccc(F)cc2)CC1	?	-	-	0	0	13µM
c1csc(CNc2nc(-c3cccs3)nc3ccccc23)c1	0	0	0	0	0	0
CCCC1CC(C)(c2csc(Nc3ccc(OCC)cc3)n2)OC1=O (stereo not drawn)	0	0	0	0	0	18µM
Oc1ccccc1/C=N/Nc1nccnc1Cl	0	14.1µM	0	0	0	?
O=[N+]([O-])c1ccccc1OCc1nc(-c2cccs2)no1	0	0	0	?	0	12.6µM
CCOC(=O)Cn1nc(C)c(NC(=O)COc2ccc(Cl)cc2C)c1C	-	-	-	0	-	0
O=C(CCl)N=c1sccn1Cc1ccccc1Cl	0	0	0	0	0	22µM
COc1ccc(C2CC(c3cccs3)=NN2C(=O)CSc2nc(=O)n3ccc(C)cc3n2)cc1 (stereo not drawn)	0	0	0	-	-46.4	0
Cc1noc(NS(=O)(=O)c2ccc(N/C=C/C(=O)c3cccnc3)cc2)c1C	0	20µM	0	0	0	0
O=C(COC(=O)c1cnccn1)Nc1ccccc1-c1ccccc1	0	0	0	-	0	0
CCN(CC)C(=O)c1sc(NC(=O)Cc2ccc(OC)cc2)c(C#N)c1C	0	0	0	?	0	0

Screening results from PubChem.
